# hcDAF12 agonist = H. contortus DAF-12 nuclear receptor activators, primary screen, cell-based, luminescence, HEK293, lit1-tk-luc reporter | activation, % at 6.8 µM | 370,000 compounds, 1.4% hits | HEK293 hcDAF-12 lit1-tk-luc reporter; 0% DMSO, 100% Δ7-dafachronic acid;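 active = activation above the mean of all tested compounds plus 3 SD, cut at about 5.5% in these data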;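 note: 100% = response to 3 µM Δ7-dafachronic acid high control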
# hgDAF-12 ag = H. glycines DAF-12 receptor agonists, primary screen, cell-based, luminescence, HEK293, GAL4 fusion, UAS-luciferase; Nuclear hormone receptor DAF-12 (Heterodera glycines), GAL4 fusion; HEK293 GAL4-hgDAF12 UAS-luciferase reporter, agonist luminescence; normalized to butyrate control; activation, % at 6.8 µM; 370,000 compounds, 1.8% hits; AID 687014, 2013;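 active = activation above a cutoff set at the mean of all screened compounds plus 3 SD, cut at about 10% in these data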;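 note: 0% = DMSO wells and 100% = sodium butyrate wells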
# DAX1 inh-1 = DAX1 (NR0B1) inhibitors, primary screen, cell-based, HEK293, Gal4-DAX1, luciferase luminescence; 340,000 compounds, 0.99% hits; inhibition, % at 6.75 µM; HEK293 Gal4-DAX1 luciferase reporter; Nuclear receptor subfamily 0 group B member 1 (Homo sapiens), P51843;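 active = inhibition above the mean over all tested compounds plus 3 SD, cut at about 4.2% in these data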;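 note: 0% = DAX1-transfected cells with DMSO and 100% = empty-vector control cells with DMSO; inhibition shows as a rise in luminescence from relieved DAX1 repression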
# Target sequence (P51843 207-470 limits assumed): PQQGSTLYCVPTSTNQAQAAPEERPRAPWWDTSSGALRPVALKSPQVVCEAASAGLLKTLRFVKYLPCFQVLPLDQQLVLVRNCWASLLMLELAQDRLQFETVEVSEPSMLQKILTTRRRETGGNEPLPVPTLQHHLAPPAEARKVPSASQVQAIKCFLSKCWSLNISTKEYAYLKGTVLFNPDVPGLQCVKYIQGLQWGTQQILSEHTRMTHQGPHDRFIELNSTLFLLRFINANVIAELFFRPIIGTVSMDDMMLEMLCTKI
# DAX1 inh-2 = DAX1 (NR0B1) inhibitors on StAR promoter, primary screen, cell-based, luminescence, SF-1 (NR5A1), full-length DAX-1. HEK293T StAR-luciferase reporter, SF-1/DAX-1 repression relief. inhibition, % at 6.8 µM. 370,000 compounds, 1.1% hits;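 active = inhibition above the mean over all tested compounds plus 3 SD, cut at about 3.6% in these data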;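 note: 0% = DAX-1 cells with DMSO and 100% = cells lacking DAX-1 with DMSO; higher inhibition means more luminescence from relief of DAX-1 repression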
# ssDAF-12 act = S. stercoralis DAF-12 nuclear receptor activators, primary screen, cell-based, luminescence, HEK293, GRIP1 co-expression, lit1-tk-luc | AID 652126, 2013 | HEK293 ssDAF-12/GRIP1 lit1-tk-luc reporter; % of 3 µM dafachronic acid response | 370,000 compounds, 1% hits | Nuclear hormone receptor DAF-12 (Strongyloides stercoralis) | activation, % at 6.8 µM;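 active = activation above the mean over all tested compounds plus 3 SD, cut at about 0.9% in these data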;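 note: 0% = DMSO-only wells and 100% = 3 µM delta7-dafachronic acid wells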
# DAX1 conf = DAX1 (NR0B1) inhibitors relieving SF-1 repression, confirmation, cell-based, luminescence, HEK293T, full-length DAX-1, SF-1 activated StAR promoter | HEK293T StAR-promoter luciferase reporter, SF-1/DAX-1 repression | shares compounds with DAX1 inh-2 | 2,400 compounds, 87% hits | inhibition, % at 6.8 µM;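 active = inhibition above the average of every tested compound plus 3 SD, cut at about 3.8% in these data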;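 note: 0% = DAX-1 cells with DMSO and 100% = no DAX-1 control cells with DMSO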
# SF1 AF2mut Luc = StAR reporter signal changes without DAX1, counter-screen for DAX1 inhibitor project, cell-based, luminescence, AF-2 mutant SF-1, transactivation; HEK293 StAR-luciferase, SF-1 AF2 mutant; 2,400 compounds, 78% hits; inhibition, % at 6.8 µM; shares compounds with DAX1 inh-2;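 active = inhibition above the mean of all tested compounds plus 3 SD, cut at about 3% in these data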;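 note: 0% = DAX-1 transfected cells with DMSO and 100% = cells without DAX-1 with DMSO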
# * marks the source's active call; other numbers are inactive results; . = not tested or not shown. Most compounds without a hit are left out; they make up all but 4.1% or so of the library.
SMILES,hcDAF12 agonist,hgDAF-12 ag,DAX1 inh-1,DAX1 inh-2,ssDAF-12 act,DAX1 conf,SF1 AF2mut Luc
CCCC/C(=N\NC(=O)c1ccc(Br)o1)c1ccccc1,1,8,2,2,0,.,.
O=C(Nc1ccccc1)c1ccc(NC(=O)C2CC2)cc1,0,5,0,6.5*,-1,7.7*,5.2*
CC(C)CN1C(=O)[C@]2(CC(=O)N(C)C2c2ccccc2)c2cc(-n3cc(-c4ccccc4)nn3)ccc21 (stereo partly drawn),-3,0,.,-2,-2,.,.
CC(=O)Nc1nc2cc3c(cc2s1)OCCO3,3,11*,1,5.8*,1.3*,12*,6.0*
CCSc1nnc(NC(=O)CCN2C(=O)C3CCCCC3C2=O)s1 (stereo not drawn),0,4,1,4.8*,-1,3,2
N/C(=N\N=C\c1ccc2c(c1)OCO2)c1nonc1N,5.9*,8,-2,6.2*,0,18*,9.6*
O=C(NC(=S)Nc1ccccc1Br)C1CC1,0,3,1,1,-1,.,.
O=C1CCn2nc(-c3ccc(Cl)cc3)cc2N1,5,8,3,5.3*,1.0*,6.3*,4.3*
Cc1ccsc1/C=N/NC(=O)C(O)c1ccccc1 (stereo not drawn),2,0,1,0,-2,.,.
Cn1cc(CCNC(=O)c2ccc3nc(Cc4ccccc4F)oc3c2)cn1,4,12*,2,5.0*,-1,7.1*,5.8*
CC(=O)c1sc(NC(=O)c2ccc(Br)o2)nc1C,3,7,0,4.6*,2.1*,4.1*,5.4*
COc1ccc(-c2coc3cc(OC4OC(CO)C(O)C(O)C4O)cc(O)c3c2=O)cc1 (stereo not drawn),5,11*,2,11*,0,11*,5.7*
O=C(N/N=C/c1ccccn1)c1sc2ccccc2c1Cl,0,1,0,-1,-1,.,.
O=S(=O)(c1cccc2cccnc12)N1CCC(c2cn3ccccc3n2)CC1,0,1,.,-2,-2,.,.
CCOC(=O)C1(Cc2cccc(OC)c2)CCCN(C(=O)CCN2CCCO2)C1 (stereo not drawn),3,11*,1,4.8*,0,7.0*,5.8*
Cc1ccsc1C(=O)OCC(=O)c1cc(C)n(C)c1C,5,3,-3,4.8*,0,6.0*,-1
CC(=O)c1sc(Nc2ccc(Oc3ccccc3)cc2)nc1C,0,9,.,9.2*,0,3.9*,0
Cc1ccc2nc(-c3cccc(Br)c3)c(Cc3ccccn3)n2c1,2,8,.,5.1*,1.1*,7.8*,5.0*
CCCCN1CCCOc2cc(Br)ccc2S1(=O)=O,0,-1,.,0,0,.,.
Cc1cc(C(=O)N/N=C/c2c[nH]c3ccccc23)c(C)o1,3,8,1,1,1,.,.
Cc1ccc2nc(-c3cccc(Br)c3)c(Cc3ccccc3C(F)(F)F)n2c1,0,7,.,5.1*,0,4.0*,4.2*
O=S1(=O)c2c(cccc2N2CCSCC2)Oc2ccccc2CN1Cc1cn(Cc2ccc(C(F)(F)F)cc2)nn1,-1,-1,.,-2,0,.,.
CN(C)c1cccc2cccc(N(C)C)c12,-1,-1,-1,-1,0,.,.
CC(Nc1nc(-c2ccccc2)nc2ccccc12)c1ccccc1 (stereo not drawn),0,7,1,4.7*,-1,7.3*,0
CCC1CCc2sc(C(=O)NCC3CCCO3)cc2C1 (stereo not drawn),1,11*,3,10*,0,7.3*,3.5*
SMILES,hcDAF12 agonist,hgDAF-12 ag,DAX1 inh-1,DAX1 inh-2,ssDAF-12 act,DAX1 conf,SF1 AF2mut Luc
CCc1ccccc1NNC(=O)c1cc(C)on1,0,1,1,0,-1,.,.
CC1CCN(CCCCOc2ccc(Cl)cc2)CC1,.,.,1,.,.,.,.
O=C(NC1CCCCC1)c1ccc2ccccc2c1,3,6,4.8*,5.8*,-1,7.5*,5.1*
Cc1nc2ccc(NC(=O)C3=NN(C)C(=O)CC3)cc2s1,1,0,1,7.5*,-1,2,3.4*
CC(C)(C)c1ccc(/C=N/Nc2ccc(C(=O)O)cc2)cc1,-5,-15,-4,-2,-2,.,.
Cc1ccc(C2CCC3(CCC(=O)N3CCOC(=O)Nc3ccc(F)cc3)CC2)cc1 (stereo not drawn),-2,2,.,-2,-1,.,.
O=C(Nc1ccc(Cl)c(Cl)c1)Nc1ccccc1O,5,10,2,1,0,.,.
COc1ccc(OCc2nc3ccccc3[nH]2)cc1,2,10,2,5.7*,0,13*,8.4*
COc1ccc(C2C(C(=O)N3CCOCC3)CCC(=O)N2c2ccc(OC)cc2)cc1 (stereo not drawn),0,2,0,0,0,.,.
COc1cccc(OCc2nc3ccccc3[nH]2)c1,3,10,2,5.5*,0,6.3*,7.0*
N#Cc1cc2c(nc1SCC(N)=O)CCCCC2,3,5,1,4.8*,0,7.3*,4.5*
O=C(NCCc1ccccn1)c1ccc2nc(Cc3ccccc3F)oc2c1,1,8,2,7.0*,0,6.9*,5.2*
Cc1cccc(-n2c(C)cc(/C=N\NC(=O)c3ccco3)c2C)c1,2,10,2,2,-1,.,.
O=C(O)c1ccc(/C=N/NC(=O)c2ccc(F)cc2)cc1,1,-1,1,0,-1,.,.

# Bioassay records deposited in PubChem by The Scripps Research Institute Molecular Screening Center.
